In all, about 290,000 compounds went through this assay and about 890 (0.31%) were called active. Rule as the data show it: active = inhibition mostly above about 52% (no sharp cut-off); inactive = mostly below about 76%. The full list was thinned out, with actives kept by preference.
Experiment: inhibitors of HIV fusion peptide binding, primary screen, biochemical, uHTS, fluorescence dequenching (AID 1986)
Details: cell-free peptide binding, 30 min, stronger effect = higher value
[1] = measured here: repeat confirmation average inhibition, at 18.6 µM

SMILES	inhibition (at 20 µM)	inhibition [1]
O=C(N/N=C/c1cccs1)/C(=C/c1ccccc1)NC(=O)c1ccccc1	1.7% (inactive)	
S=c1[nH]nc(-c2ccco2)n1/N=C/C=C/c1ccccc1	3.2% (inactive)	
Nn1cnnc1SCC(=O)Nc1ccc2c(c1)OCO2	0.5% (inactive)	
CCN1/C(=C\C=C(C(C)=O)C(C)=O)Sc2ccccc21	148% (inactive)	
O=C(CCCN1C(=O)/C(=C/c2ccccc2)SC1=S)Nc1ccc(C(=O)O)c(O)c1	60.7% (inactive)	40.5%
O=C(O)c1ccc(COc2ccccc2/C=C2/NC(=O)N(c3cccc(Cl)c3)C2=O)cc1	53.3% (active)	
O=C(CSc1nnc(C2CCCCC2)o1)Nc1ccccc1Cl	2.8% (inactive)	
COc1cc(N2CCCC2)c(OC)cc1/C=C(/C#N)c1cccc(Br)c1	51.2% (active)	65.1%
N#C/C(=C/c1ccc(N2CCOCC2)o1)c1nc2ccccc2[nH]1	52.1% (active)	
O=c1/c(=C\c2cccnc2)sc2nc3ccccc3n12	-0.5% (inactive)	
N#Cc1c(N)sc(=S)c2c1CCCC2	0% (inactive)	
COc1ccccc1-c1ccc(/C=C2\C=CC(=O)O2)o1	70.7% (active)	59%
CCOC(=O)C(NC(=O)CC)(Nc1ccc(S(=O)(=O)Nc2cc(C)on2)cc1)C(F)(F)F (stereo unspecified)	59.8% (active)	
Cc1c(C(=O)OCC(=O)N(C)c2ccccc2)oc2ccccc12	1.2% (inactive)	
COC(=O)C1=C(C)N(C)C(=O)NC1c1c(OC)ccc2ccccc12 (stereo unspecified)	-0.6% (inactive)	
CCN1CCN(Cc2c(O)ccc3c2O/C(=C\c2ccccc2)C3=O)CC1	67.8% (inactive)	22.1%
Cc1c(C#N)c(O)[nH]c(=O)c1N=Nc1ccc(S(N)(=O)=O)cc1	12% (inactive)	
Cc1ccc(N=Cc2cc(Cc3ccccc3Cl)cc([N+](=O)[O-])c2O)c(O)c1	64% (active)	57.3%
Oc1ccccc1N1CCN(C(=S)NCCc2ccccc2)CC1	9.4% (inactive)	
CC(C)(C)c1ccc(/C=C2\Oc3c(ccc(O)c3CN3CCN(CCO)CC3)C2=O)cc1	17.8% (inactive)	

SMILES	inhibition (at 20 µM)	inhibition [1]
COC(=O)C(Cc1ccccc1)NC(=O)CSc1nc(C)cc(=O)[nH]1 (stereo unspecified)	-1.7% (inactive)	
Cn1c(CCN2CCCCC2)nc2cc(NC(=O)NC3CCCCC3)ccc21	53.5% (inactive)	1.9%
Clc1cccc(CN2CCN(c3nc4nonc4nc3NC3CC3)CC2)c1	3.4% (inactive)	
Cc1ccc(/C=C2\Oc3c(ccc(O)c3CN3CCN(CCO)CC3)C2=O)cc1	35.2% (inactive)	
Cn1c(=O)c2cc(S(=O)(=O)NCCC(=O)NC3CCCCCC3)ccc2n(C)c1=O	-0.8% (inactive)	
Cc1ccc(N2NC(=O)/C(=C/c3ccc(-c4ccc(Cl)c(C(=O)O)c4)o3)C2=O)cc1	29.4% (inactive)	
O=C(Nc1nnc(-c2ccco2)s1)C1CCCCC1	2.3% (inactive)	
Cc1ccc(/C(N)=N/OC(=O)c2cccc(Cn3cc(C(F)(F)F)ccc3=O)c2)cc1	-0.3% (inactive)	
CCOc1cc(/C=N/N=C2/NC(=O)C(CC(=O)O)S2)ccc1OCc1ccccc1Cl (stereo unspecified)	53% (inactive)	36.4%
O=S(=O)([N-]c1nc2ccccc2nc1-[n+]1ccc(Cc2ccccc2)cc1)c1ccc(Br)s1	12.8% (inactive)	
NC(=O)C1CCN(C(=O)CN2CCc3ccccc32)CC1	-0.5% (inactive)	
N#Cc1cc(C(=O)c2ccccc2O)cn(-c2nccs2)c1=O	52.8% (active)	99.4%
CCN(CC)C(=O)CSc1nc(O)c(Cc2ccc(OC)cc2)c(=O)[nH]1	0.3% (inactive)	
Oc1sc(C=Nc2ccccc2)c2ccccc12	24.4% (inactive)	
O=C(CCCn1c(=S)[nH]c2ccccc2c1=O)NCCSCc1ccccc1	1.5% (inactive)	
O=C(O)c1ccccc1NS(=O)(=O)c1cccc(-n2sc3ccccc3c2=O)c1	54.9% (active)	
O=C(O)CN1C(=O)/C(=C\c2cc([N+](=O)[O-])ccc2OCc2ccccc2Cl)SC1=S	68.9% (active)	
O=C(CSc1n[nH]c(=O)[nH]c1=O)NC1CCCCC1	-0.2% (inactive)	
CCOC(=O)c1c(O)c2ccccc2oc1=O	-0.2% (inactive)	
Cc1oc(-c2cc(F)ccc2F)nc1CN1CCN(C)C(=O)[C@@H]1C	1.3% (inactive)	

SMILES	inhibition (at 20 µM)	inhibition [1]
COC(=O)C[n+]1cccc2ccccc21	78.3% (active)	65.6%
COc1ccc(OC)c(/C=C2\N=C(c3ccccc3)OC2=O)c1	60.8% (active)	
COc1ccccc1C(=O)Nc1ccc(C2=NNC(=O)CC2C)cc1 (stereo unspecified)	1.5% (inactive)	
O=c1cc2oc3cc(O)c(O)cc3c(-c3ccccc3O)c-2cc1O	148% (inactive)	
O=c1cc(O)c2sc(Nc3ccc(F)cc3)nc2[nH]1	23.5% (inactive)	
CSc1ccc(CNCc2ccc3c(c2)OCO3)cc1	3.5% (inactive)	
O=c1c(/C=N/Nc2ccccc2)c(Sc2nnnn2-c2ccccc2)nc2ccccn12	96.2% (active)	
Cc1ccc(NC(=O)c2cc([N+](=O)[O-])ccc2NCc2cccnc2)cc1	-0.6% (inactive)	
CCOC(=O)C(=Cc1ccc(-c2ccsc2C(=O)OC)o1)C(=O)OCC	2.2% (inactive)	
O=C(NCc1ccco1)C12CN(Cc3ccccc3)CC1C(c1cccc([N+](=O)[O-])c1)=NO2 (stereo unspecified)	0.7% (inactive)	
CCCC1=NN2C(=N)/C(=C\c3ccc(SCc4ccco4)o3)C(=O)N=C2S1	-0.5% (inactive)	
CCCCCCc1cc2cc(-c3nnc(-c4ccccc4OC)o3)c(=O)oc2cc1O	81.8% (inactive)	45.4%
CN1C(=O)/C(=C\c2ccc(N(C)C)cc2)OC1=S	78.5% (active)	83.9%
CCOc1ccc(C2C(C(=O)c3ccco3)=C(O)C(=O)N2Cc2cccnc2)cc1 (stereo unspecified)	0.5% (inactive)	
Nc1c(C(=O)N/N=C/c2cccnc2)oc2nc(-c3ccco3)cc(-c3ccco3)c12	99.1% (inactive)	9.2%
N#Cc1c(-c2ccccc2Cl)noc1/C=C/Nc1ccc(C(=O)O)cc1	53.5% (inactive)	3.7%
CCOC(=O)N1CCN(C(=O)c2cc3c(=O)n4cccc(C)c4nc3s2)CC1	1.5% (inactive)	
CN(C)c1ccc(/C=N/N(CCO)C2=NS(=O)(=O)c3ccccc32)cc1	159% (inactive)	
